# An excerpt weighted towards active compounds, which were near 0.78% of everything screened.
# LMP1 NFkB inh: Epstein-Barr LMP1 NF-kappaB reporter inhibition. LMP1-induced NF-kappaB luciferase reporter cells, luminescence. AID 504558. hit rate 0.69% among 350,000. inhibition, % at 12.5 µM; in the data active = inhibition above about 41%; inconclusive = no clear call, values can overlap the other calls;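 note: 0% = neutral control wells and 100% = reference inhibitor control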
# NR5A2 inv ag: NR5A2 inverse agonism in reporter assay; O00482; inhibition, % at 3.6 µM; HEK293T StAR-luciferase reporter, LRH-1 transfected, 24 h; hit rate 0.13% among 360,000; AID 602396;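 active = inhibition above the mean inhibition of all tested compounds plus 3 SD, cut at about 73% in these data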;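 note: 0% = DMSO wells and 100% = reporter-only cells lacking LRH-1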
# SRC1 inh: human NCOA1 inhibition | Q15788 | HEK293 GAL4-SRC1 luciferase reporter, luminescence | inhibition, % at 3.6 µM | hit rate 0.12% among 360,000 | AID 588354;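 active = inhibition above the campaign mean plus 3 SD, with each screening campaign given its own cutoff, cut at about 60% in these data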;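 note: 0% = DMSO treated cells and 100% = gossypol at 36 µM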
# SRC3 inh: inhibits human SRC3 coactivator. HEK293 GAL4-SRC3 luciferase reporter, luminescence. inhibition, % at 3.6 µM. Q9Y6Q9. AID 588352. hit rate 0.17% among 360,000;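 active = inhibition above a per-campaign cutoff, the mean of all compounds plus 3 SD, cut at about 60% in these data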;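 note: 0% = DMSO-treated cells and 100% = gossypol-treated cells at 36 µM; higher means less SRC3-driven luciferase light from the GAL4 reporter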
# Target sequence (Q9Y6Q9 whole entry, looked up, the tested form may be a part): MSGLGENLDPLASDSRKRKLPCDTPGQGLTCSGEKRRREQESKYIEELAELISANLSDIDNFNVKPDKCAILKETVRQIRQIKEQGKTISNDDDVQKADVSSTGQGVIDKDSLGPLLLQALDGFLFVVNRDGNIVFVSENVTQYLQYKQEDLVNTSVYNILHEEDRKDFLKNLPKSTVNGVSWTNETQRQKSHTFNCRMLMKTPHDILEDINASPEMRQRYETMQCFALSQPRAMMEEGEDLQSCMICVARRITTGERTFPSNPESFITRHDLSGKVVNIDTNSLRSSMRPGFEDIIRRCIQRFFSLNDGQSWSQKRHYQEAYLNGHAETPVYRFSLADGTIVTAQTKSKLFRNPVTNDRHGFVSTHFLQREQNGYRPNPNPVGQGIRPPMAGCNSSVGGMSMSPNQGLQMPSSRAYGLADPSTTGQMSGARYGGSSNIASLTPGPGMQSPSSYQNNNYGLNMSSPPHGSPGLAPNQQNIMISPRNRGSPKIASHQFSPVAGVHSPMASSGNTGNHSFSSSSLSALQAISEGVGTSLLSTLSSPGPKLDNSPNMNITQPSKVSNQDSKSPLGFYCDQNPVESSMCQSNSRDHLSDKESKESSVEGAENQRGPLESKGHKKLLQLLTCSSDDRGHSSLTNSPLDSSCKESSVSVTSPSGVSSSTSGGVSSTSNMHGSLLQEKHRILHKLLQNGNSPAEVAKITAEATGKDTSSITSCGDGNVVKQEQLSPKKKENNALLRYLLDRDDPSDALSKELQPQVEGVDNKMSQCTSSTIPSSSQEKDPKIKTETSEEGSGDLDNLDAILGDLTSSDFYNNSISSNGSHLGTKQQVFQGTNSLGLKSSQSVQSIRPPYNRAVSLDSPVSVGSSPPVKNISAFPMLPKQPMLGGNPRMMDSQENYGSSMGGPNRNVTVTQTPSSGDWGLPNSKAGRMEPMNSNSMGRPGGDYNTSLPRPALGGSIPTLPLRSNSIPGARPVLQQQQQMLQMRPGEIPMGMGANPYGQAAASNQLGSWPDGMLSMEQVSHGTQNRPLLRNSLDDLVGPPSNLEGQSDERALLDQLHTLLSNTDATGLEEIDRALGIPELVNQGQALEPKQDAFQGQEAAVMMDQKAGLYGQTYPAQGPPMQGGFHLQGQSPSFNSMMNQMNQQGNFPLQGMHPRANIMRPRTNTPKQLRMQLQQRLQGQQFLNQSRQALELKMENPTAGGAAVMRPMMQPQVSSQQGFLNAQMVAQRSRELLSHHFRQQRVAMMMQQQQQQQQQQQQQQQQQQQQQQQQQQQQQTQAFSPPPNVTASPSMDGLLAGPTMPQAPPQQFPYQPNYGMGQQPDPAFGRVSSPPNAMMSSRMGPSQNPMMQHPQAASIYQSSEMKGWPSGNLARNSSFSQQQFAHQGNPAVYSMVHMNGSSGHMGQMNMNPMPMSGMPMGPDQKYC
# NCOA2 inhibitor: human SRC2 (NCOA2) inhibition; HEK293 GAL4-SRC2 luciferase reporter, luminescence; inhibition, % at 9 µM; Q15596; hit rate 0.17% among 370,000;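 active = inhibition above the mean inhibition of all tested compounds plus 3 SD, set per campaign, cut at about 52% in these data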;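 note: 0% = DMSO treated cells and 100% = cells given Gossypol at 36 µM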
# Starred values were filed as active, the others as inactive; u = inconclusive; x = no result shown; ! = a repeat was not active.
SMILES,LMP1 NFkB inh,NR5A2 inv ag,SRC1 inh,SRC3 inh,NCOA2 inhibitor
CN1CCN(c2ncnc3scc(-c4ccccc4Cl)c23)CC1,24.1,34.8,44.7,62.7*,31.4
CCCC(=O)NC(c1ccccc1Cl)c1ccc2cccnc2c1O (configuration not stated),66.3*,84.0*,53.0,47.2,31.4
COC(=O)C[C@H]1CC[C@H]2[C@H](COc3ccc(NC(=O)Cc4cccs4)cc3C(=O)N2C)O1,x,x,x,x,8.0
Cc1c2cnn(CC(=O)O)c(=O)c2c(C)n1Cc1ccccc1,-6.9,-7.2,-4.7,8.6,-21.3
Cc1ccc(/C=C2/SC(=S)N(CCCC(=O)Nc3cc([N+](=O)[O-])ccc3O)C2=O)cc1,4.7,3.2,-27.9,13.5,55.0*
CCOC(=O)N1CCN(c2ncnc3c2[nH]c2ccc(F)cc23)CC1,38.3,23.0,12.9,21.4,-22.7
COC(=O)Cn1ncc2c(C)n(Cc3ccccc3)c(C)c2c1=O,68.5*,-90.8,-42.6,-50.4,-45.3
O=[N+]([O-])c1cc(Cl)c(O)c2ncccc12,14.7,19.2,-11.4,11.4,2.3
Cn1nccc1C(=O)N/N=C/c1c(O)ccc2ccccc12,76.4*,90.1*,67.9*,72.8*,-3.5
N=c1c2c(-c3ccccc3)c(-c3ccccc3)n(Cc3ccccc3)c2ncn1CCO,-59.9,49.6,52.3,69.3*,-51.8
O=C(C#Cc1cccc([N+](=O)[O-])c1)c1ccccc1,45.8*,13.1,-6.3,3.4,x
CC(C)(C)N(Cc1cn(CC2CCCCC2)nn1)S(=O)(=O)c1ccc(F)cc1Br,x,x,x,x,21.8
Cn1cc(C(=O)N/N=C/c2c(O)ccc3ccccc23)ccc1=O,62.1*,24.9,32.4,61.6*,40.0
O=C1[C@H]2CCCC[C@H]2C(=O)N1CCCCN1CCN(c2nsc3ccccc23)CC1,61.8*,34.4,-16.5,-9.4,-6.8
N=c1c2c(-c3ccccc3)c(-c3ccccc3)n(Cc3ccco3)c2ncn1CCCn1ccnc1,-51.1,34.6,56.5,68.2*,-34.3
CCC(=O)NC(=S)Nc1ccccc1C(F)(F)F,72.9*,-5.6,2.5,-13.7,-15.9
Cc1ccc(NC(=O)c2cc3ccccc3oc2=O)cc1S(=O)(=O)N(C)C,63.8*,75.3*,85.4*,85.1*,x
Cc1cc(C(=O)CSc2ccc(F)cc2)cc(C)c1OC(=S)N(C)C,23.5,54.9,62.6*,50.8,51.5
CCOc1ccc(NC(=O)c2ccccn2)cc1,65.5*,-25.6,-1.9,22.8,46.5
COc1cccc(/C=C2\SC(=S)N(CCC(=O)Nc3ccc(O)cc3)C2=O)c1,-0.5,5.8,-8.1,-15.6,-16.3
Cc1ccc(/C=C2\SC(=S)N(CCCC(=O)Nc3ccccc3C(=O)O)C2=O)cc1,13.4,5.4,22.7,18.4,65.9*
COC(=O)[C@]12C[C@H](CC(=O)N3CCSCC3)C(=O)N(CCC3=CCCCC3)C1=C[C@H](C(C)C)O[C@@H]2C1CC1,x,x,x,x,8.9
CCc1ccc(/C=C2\SC(=S)N(CCCC(=O)NCCCN3CCOCC3)C2=O)cc1,36.3,35.7,49.1,45.4,89.3*
Nn1c(SCc2ccc(Br)cc2)nnc1-c1n[nH]c2c1CCC2,x,x,x,x,-9.3
N/C(=N\OC(=O)c1cccc(Cl)c1)c1ccccn1,17.0,-48.4,-78.2,-39.8,2.5
SMILES,LMP1 NFkB inh,NR5A2 inv ag,SRC1 inh,SRC3 inh,NCOA2 inhibitor
CC(C)CC(=O)Nc1nnc(SCC(=O)Nc2ccc3c(c2)OCO3)s1,-1.5,3.3,-2.3,-18.5,-26.6
C=CCn1c(C)cc(C2=NNC(=NC(C)(C)C)SC2)c1C,57.3*,21.5,46.8,57.9,38.8
COc1ccc(/C=C/c2c([N+](=O)[O-])c(=O)n(C)c(=O)n2C)c(OC)c1,-3.4,13.6,2.9,11.4,-37.7
O=c1c2ccccc2n(Cc2ccco2)n1[C@@H](Cc1ccccc1)Cn1cc(C2CCCC2)nn1,x,x,x,x,6.6
COc1cccc(/C=C2\CC3(OC(=O)C4CCCCC4)CCCN2C3)c1 (configuration not stated),x,x,x,x,3.7
COc1ccc(C(=O)C(CCC(CNC(C)(C)C)C(=O)c2ccc(OC)cc2)CNC(C)(C)C)cc1 (configuration not stated),8.6,11.6,22.7,34.9,53.8*
COc1ccc(OC)c2c1sc(=NC(=O)c1ccco1)n2C,52.8*,7.8,-9.4,-46.6,2.4
C[C@@H]1OC(C2CCCCC2)N(C)[C@H]2C[C@H]3c4[nH]c5cccc(-c6ccccc6)c5c4CCN3C[C@@H]12 (some centres not stated),x,x,x,x,19.8
COc1cc(OC)cc(C(=O)O/N=C(\N)c2ccccn2)c1,x,-73.6,-77.1,-72.6,-63.9
CC(=O)c1ccc(Nc2nc(C)cc(C)n2)cc1,79.9*,-82.7,-75.2,-60.0,-108.8
COC(=O)[C@]12C[C@H](CC(=O)NCc3ccccc3)C(=O)N(Cc3ccc(Cl)cc3Cl)C1=C[C@H](COCc1ccccc1)O[C@@H]2C,x,x,x,x,19.9
COc1ccc(C(=O)O/N=C(\N)c2ccccn2)cc1,81.1*,-21.6,-33.2,-38.2,41.6
CCCC(=O)NC(c1ccc(C(C)C)cc1)c1ccc2cccnc2c1O (configuration not stated),61.9*,35.3,-9.2,54.2,32.2
c1nc(NCc2ccc3c(c2)OCO3)c2cc(-c3ccoc3)ccc2n1,49.4*,16.9,51.1,60.4,27.1
C=CCN1C(=O)[C@@H](CC(=O)NCCCOCCCC)[C@]2(C(=O)OC)CCCCC=C12,x,x,x,x,-8.4
O=[N+]([O-])c1c(NCCCO)cc(SCc2ccco2)c2nonc12,3.0,17.0,10.1,14.2,-6.8
Cc1c(C=O)c2ccccn2c1C(=O)c1ccccc1Cl,53.0*,-3.8,15.6,-1.7,-8.1
CCOC(=O)C(=CNc1ccc(-c2ccco2)c(Cl)c1)C(=O)OCC,47.3*,14.5,0.9,8.1,-9.1
COc1cc(SC)ccc1C(=O)Nc1nc2ccccc2[nH]1,95.6*,93.3*,93.5*,92.2*,94.6*
Cc1c(C=O)c2ccccn2c1C(=O)c1cccs1,10.8,9.4,8.2,17.1,22.3
CC(=O)OC(CC(=O)O)C[N+](C)(C)C (configuration not stated),-5.1,-17.4,-19.5,7.5,-3.4
COc1ccccc1C(=O)NCCC(=O)Nc1nc2ccccc2[nH]1,6.0,16.7,-8.2,-17.9,-16.5
O=C(N/C(=C\c1ccc(Br)cc1)C(=O)N1CCOCC1)c1ccc(Br)o1,-0.7,-1.9,16.1,4.7,-20.3
CC(CN1CCCCC1)OC(=O)c1ccc2c(c1)OCO2 (configuration not stated),43.1*,-26.8,-11.3,-2.8,-14.2
CC(=NNc1nc2ccccc2o1)c1cc2ccccc2cn1,57.4*,-35.8,65.0*,69.6*,10.5
S=C(NCCCN1CCOCC1)N1CCN(c2nc(-c3ccc(Cl)cc3)cs2)CC1,44.1*,15.5,16.4,22.4,24.8
Cn1c(/C=C/c2ccccc2)nc2ccccc21,46.5*,-65.1,-54.5,-36.8,16.5

# Bioassay records from PubChem BioAssay.
